This is a sample that favours compounds with a hit; in the whole collection about 3.3% have one here.
H9c2 protect: myocardial damage modulation in H9c2 cells; H9c2 cardiomyocytes, H2O2 injury protection, ATPLite, 2 h; protection from H2O2 cell death, % at 20 µM; hit rate 0.63% among 360,000;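 active = compounds giving at least 50% protection of heart cells from peroxide-induced death in the single-dose screen, raw or plate-pattern-corrected value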
Efflux pump inh: antifungal efflux pump inhibition, Nile Red retention. S. cerevisiae Candida pump triplex. inhibition, % at 10 µM. hit rate 0.44% among 330,000. AID 485275;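 active = plate passing quality check with inhibition over a set limit, or well fluorescence over plate mean plus 4 SD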;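 note: Nile Red retained in pooled yeast measured as flow cytometry median fluorescence; higher means more Nile Red kept so more efflux inhibition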
KCC2 mod: modulators of human KCC2 chloride dependent transport; B-score of Tl+ flux slope (higher = more flux/activation; lower = inhibition) at 10 µM; hit rate 2.2% among 190,000; KCC2 cells, thallium flux FluoZin-2 fluorescence; Q9H2X9; AID 1456;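 active = thallium flux slope and its plate-corrected score both differing from the plate sample mean at a set confidence after two filtering rounds, in either direction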;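 note: slope of fluorescence scaled to starting intensity during 10 to 20 s after thallium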
Target sequence (Q9H2X9 whole entry, looked up): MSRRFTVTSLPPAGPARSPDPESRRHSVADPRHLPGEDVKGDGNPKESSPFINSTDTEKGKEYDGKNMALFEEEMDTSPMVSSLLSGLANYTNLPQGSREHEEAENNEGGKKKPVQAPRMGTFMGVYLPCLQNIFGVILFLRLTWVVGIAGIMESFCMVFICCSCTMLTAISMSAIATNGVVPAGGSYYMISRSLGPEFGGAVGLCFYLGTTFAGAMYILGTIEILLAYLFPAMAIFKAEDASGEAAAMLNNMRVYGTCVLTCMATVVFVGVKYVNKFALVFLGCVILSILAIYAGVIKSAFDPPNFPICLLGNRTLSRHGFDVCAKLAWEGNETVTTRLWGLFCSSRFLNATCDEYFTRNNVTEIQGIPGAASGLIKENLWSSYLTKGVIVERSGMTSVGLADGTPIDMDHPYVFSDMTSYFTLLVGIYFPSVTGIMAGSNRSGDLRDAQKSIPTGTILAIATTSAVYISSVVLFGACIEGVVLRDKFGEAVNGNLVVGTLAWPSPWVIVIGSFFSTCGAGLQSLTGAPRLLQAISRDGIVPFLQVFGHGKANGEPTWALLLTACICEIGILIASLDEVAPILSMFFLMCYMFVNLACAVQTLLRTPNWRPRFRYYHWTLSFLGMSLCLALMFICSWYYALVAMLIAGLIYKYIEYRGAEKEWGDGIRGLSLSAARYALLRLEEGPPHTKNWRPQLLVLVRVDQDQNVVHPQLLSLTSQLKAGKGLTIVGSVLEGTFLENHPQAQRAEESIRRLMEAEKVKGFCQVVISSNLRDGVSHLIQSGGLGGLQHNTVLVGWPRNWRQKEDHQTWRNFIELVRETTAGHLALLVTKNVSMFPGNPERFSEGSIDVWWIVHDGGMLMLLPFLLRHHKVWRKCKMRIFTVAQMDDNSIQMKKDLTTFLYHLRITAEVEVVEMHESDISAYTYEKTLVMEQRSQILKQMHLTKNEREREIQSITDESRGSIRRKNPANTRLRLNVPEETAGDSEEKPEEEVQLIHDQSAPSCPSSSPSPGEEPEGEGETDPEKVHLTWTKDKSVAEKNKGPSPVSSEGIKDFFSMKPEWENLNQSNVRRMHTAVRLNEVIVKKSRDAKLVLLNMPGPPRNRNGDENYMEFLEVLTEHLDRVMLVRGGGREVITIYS
PHOSPHO1 block: blocks human PHOSPHO1 phosphatase activity. recombinant PHOSPHO1, absorbance phosphatase assay. inhibition, % at 13.3 µM. hit rate 1.1% among 290,000. Q8TCT1. AID 1565; in the data active = inhibition above about 60%
Calb FLC: affects C. albicans growth with fluconazole; C. albicans CaCi-2 (fluconazole-resistant clinical isolate) + fluconazole, Alamar Blue growth, 48 h; growth inhibition, % (concentration not given with the values); hit rate 0.57% among 300,000;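 active = growth inhibition above about 58% in most replicates, limit read from the data, passing the limit was not always enough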;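 note: all wells also contain fluconazole at 8 µg/ml as a sub-toxic cotreatment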
Each line names hits and unclear results; the compound was inactive in the other large screens.

COc1cc(CCNC(=O)c2ccccc2NC(=O)C2=C(C)OCCS2)cc(OC)c1OC	PHOSPHO1 block 64 (no result: KCC2 mod)
COc1cccc(/C=N/NC(=O)CNC(=O)c2cccnc2)c1O	none (no result: KCC2 mod)
Fc1ccc(N/N=C/c2cccnc2)c(F)c1	Calb FLC 112.0
C(=N\n1cnc2ccccc21)/c1cccnc1	none
C=CCN1C(=O)/C(=C/c2ccc(O)c(OC)c2)S/C1=N/c1nccs1	H9c2 protect 51.4
CC1Cc2ccccc2N1C(=S)NC(=O)c1cccc(Br)c1 (configuration not stated)	H9c2 protect 68.6, KCC2 mod 63.3
CCOc1ccc(NC(=O)C(=O)NCc2ccncc2)cc1	PHOSPHO1 block 68
Cc1ccnc(NC(=S)NC(=O)c2cccs2)c1	KCC2 mod 26
Oc1cccc2ccc(Nc3ccccn3)nc12	Calb FLC 103.0
CCN(C(=O)c1ccc2c(=O)n3c(nc2c1)CCCCC3)c1cc(OC)ccc1OC	PHOSPHO1 block 65 (no result: KCC2 mod)
Cc1cccc(C(=O)n2c(=S)nc3ccccn32)c1	PHOSPHO1 block 85
COc1cc(NC(=O)C2CC(c3ccc(Cl)cc3)=NO2)cc(OC)c1OC (configuration not stated)	none (no result: KCC2 mod)
Cn1c(=O)n(C)c2cc(S(=O)(=O)N3CCOCC3)ccc21	none
COc1ccc(CC(=O)N2CCN(S(=O)(=O)c3cc(Cl)ccc3Cl)CC2)cc1	none (no result: KCC2 mod, PHOSPHO1 block, Calb FLC)
Cc1ncnc(N)c1CCCNc1ccccc1	none (no result: Efflux pump inh, KCC2 mod, PHOSPHO1 block, Calb FLC)
CN1c2ccccc2N(C)C1(C)c1ccccc1	Calb FLC 122.1
Cc1ccc(-n2c(Cn3nc(C(F)F)cc3C(F)F)n[nH]c2=S)cc1	PHOSPHO1 block 99.7
CCOc1ccc(/C=N/NC(=O)C(O)c2ccccc2)c(O)c1 (configuration not stated)	H9c2 protect 51.7 (no result: KCC2 mod)
COc1cccc(/C=N/NC(=O)CNC(=O)c2ccc3c(c2)OCCO3)c1O	H9c2 protect 66
CCC(CO)n1c(SCc2cc([N+](=O)[O-])cc3c2OCOC3)nc2ccccc2c1=O (configuration not stated)	none
COc1ccc(-c2csc(NC(=O)CCS(=O)(=O)c3ccccc3)n2)c(OC)c1	none
Cc1cccc(NC(=S)N2CCCC2)c1	none (no result: KCC2 mod)
O=C(NCC1CCCO1)c1ccc([N+](=O)[O-])s1 (configuration not stated)	none (no result: KCC2 mod)
Cc1ccc(Nc2nc(NCc3ccco3)c3ccccc3n2)cc1	Calb FLC 91.6
Cc1cc(C)c2cc(C(=O)N3CCN(c4ncccc4C(F)(F)F)CC3)[nH]c2c1	none (no result: KCC2 mod)
CN(C)CCCN1c2ccccc2Sc2ccccc21	H9c2 protect 50.2 (no result: Calb FLC)
CCCNC(=O)C12CCC(C)(c3nc4cc(C)c(C)cc4nc31)C2(C)C (configuration not stated)	Calb FLC 110
O=C(O)c1ccc(Nc2cnc3ccccc3n2)cc1	Calb FLC 94.6
O=C(N/N=C(\CC(=O)c1cccs1)C(F)(F)F)c1ccncc1	none
Cc1cc(NC(=O)C(C)SCC(=O)OC(C)C(=O)Nc2ccc(F)cc2Cl)no1 (configuration not stated)	none (no result: KCC2 mod, PHOSPHO1 block)
O=C(NNC1=C(C(=O)C(F)(F)F)CCC1)c1cccc(Cl)c1	Calb FLC 100.8 (no result: KCC2 mod)
COCCNC(=S)Nc1cc2oc3ccccc3c2cc1OC	none (no result: KCC2 mod)
COC(=O)c1cc(OCC(=O)Nc2ccc3c(c2)CCC3)cc(C(=O)OC)c1	none (no result: KCC2 mod, PHOSPHO1 block, Calb FLC)
Cc1ccc2cccnc2c1NC(=S)NC(=O)c1ccccc1	PHOSPHO1 block 69
CCC(C)C(=O)Nc1nc(C)c(-c2csc(Nc3ccccc3OC)n2)s1 (configuration not stated)	PHOSPHO1 block 74.3
COc1ccc(Nc2c[nH]c(=O)[nH]c2=O)cc1	none (no result: Efflux pump inh, KCC2 mod, PHOSPHO1 block, Calb FLC)
Cc1ccc(C)c(NC(=S)Nc2ncccc2C)c1	none
NS(=O)(=O)c1cc(C(=O)O)cc(N2CCCC2)c1Oc1ccccc1	none (no result: KCC2 mod, PHOSPHO1 block, Calb FLC)
CCNC(=S)N/N=C(\C)c1ccc(Cl)s1	KCC2 mod 19.4
COc1ccc(S(=O)(=O)C(C#N)c2nc3ccccc3nc2N2CCCCC2)cc1 (configuration not stated)	PHOSPHO1 block 99.8
CC(=O)OC1CCC2C3CCc4cc(OP(=O)(N5CC5)N5CC5)ccc4C3CCC12C (configuration not stated)	none (no result: Efflux pump inh, KCC2 mod, PHOSPHO1 block, Calb FLC)
Nc1n[nH]c(-c2cccc([N+](=O)[O-])c2)n1	Calb FLC 92.6
Clc1cccc(Cc2c(-c3ccccc3)nc3ccc(Cl)cn23)c1	none (no result: Efflux pump inh, KCC2 mod, PHOSPHO1 block, Calb FLC)
O=C(NC(=S)Nc1cccnc1)c1cccs1	none
COc1cc(CNn2c(C)n[nH]c2=S)cc(Cl)c1OCc1ccc(F)cc1	PHOSPHO1 block 90
CCc1nc(SCC(=O)N2CC(=O)Nc3ccccc32)c2c(C)c(C)sc2n1	KCC2 mod 5.5
Clc1cccc(CSc2nnc(-c3ccccn3)n2Cc2ccco2)c1	none (no result: KCC2 mod)
COc1cccc(/C=N/NC(=O)CNC(=O)C2COc3ccccc3O2)c1O (configuration not stated)	H9c2 protect 66, Calb FLC inconclusive (no result: Efflux pump inh)
CC(C)[C@H](N)c1nnc(SCC(=O)c2ccc(Cl)cc2)o1	PHOSPHO1 block 82 (no result: KCC2 mod)
CCOc1ccccc1N(CC(=O)NC1CCCCC1)S(=O)(=O)c1ccc(C)cc1	none (no result: KCC2 mod)
O=C(NCc1ccccn1)c1ccccc1OCc1ccc(Cl)cc1Cl	none (no result: KCC2 mod, PHOSPHO1 block, Calb FLC)
CCOC(=O)Cc1csc(NC(=O)CSc2nnc(-c3ccncc3)o2)n1	Calb FLC 105.5
COc1cccc(-c2nc(=S)c3c(n2Cc2ccco2)CCCC3)c1	KCC2 mod 13
O=c1[nH]nc(-c2cccs2)c2ccccc12	H9c2 protect 69.5
CCOC(=O)c1c(NC(=S)Nc2ccc(C)cc2)sc2c1CCC2	none
O=c1c2cc(N3CCOCC3)ccc2[nH]c(=S)n1Cc1ccc(Cl)cc1	PHOSPHO1 block 81.7
CC1=C(C(=O)Nc2ccccc2)C(c2ccco2)C(C#N)=C(SCC(=O)Nc2cccc(C)c2C)N1 (configuration not stated)	none
Cc1ccc(S(=O)(=O)Nc2ccc(S(=O)(=O)NCC3CCCO3)cc2)cc1 (configuration not stated)	none (no result: KCC2 mod)
COCCN(C(=O)CNC(=O)c1cccs1)C(C(=O)NC1CCCC1)c1cccs1 (configuration not stated)	none
O=C(Nc1ccc(S(=O)(=O)Nc2ncccn2)cc1)c1cccnc1	none
CCn1c(C)c(C(C)=O)c(N2CCN(c3ccc(F)cc3)CC2)nc1=S	PHOSPHO1 block 102
O=C(NCc1ccccc1)C(=O)Nc1nc(C23CC4CC(CC(C4)C2)C3)cs1	KCC2 mod 3.93

Screening results as filed in PubChem.
